# Test results taken from article PMC7862700, “An all-to-all approach to the identification of sequence-specific readers for epigenetic DNA modifications on cytosine”.
# Experiments:
# Assay in all cases: DAPPL (digital affinity profiling via proximity ligation, sequencing); 10 mM Tris-HCl pH 7.5, 50 mM NaCl, 1 mM DTT, 4% glycerol, room temperature, 30 min; GST-TFs on glutathione beads, 16-mer random dsDNA library, 0.1% formaldehyde crosslink after washing; high values mean tight binding
# FLI1 = biological target: T1, FLI1 (Homo sapiens, UniProt Q01543 1-452); details: protein: recombinant; tags: N-terminal GST; dsDNA, one strand shown
# T1 sequence: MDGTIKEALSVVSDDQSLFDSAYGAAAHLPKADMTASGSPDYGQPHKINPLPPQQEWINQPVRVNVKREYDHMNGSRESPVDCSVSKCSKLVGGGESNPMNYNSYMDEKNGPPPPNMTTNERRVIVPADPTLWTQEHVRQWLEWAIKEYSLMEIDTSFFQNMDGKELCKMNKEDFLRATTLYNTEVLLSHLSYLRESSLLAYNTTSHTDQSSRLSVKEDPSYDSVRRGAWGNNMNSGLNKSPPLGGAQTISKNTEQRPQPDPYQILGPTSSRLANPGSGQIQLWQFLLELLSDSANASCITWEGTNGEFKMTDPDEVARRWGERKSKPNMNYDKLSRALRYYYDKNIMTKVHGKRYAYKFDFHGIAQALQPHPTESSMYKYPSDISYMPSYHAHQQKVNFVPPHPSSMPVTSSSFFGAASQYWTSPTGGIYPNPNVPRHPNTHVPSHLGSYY
# Method in brief: (§1)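 Binding signal is defined as a hexamer's read frequency for one factor over its frequency for the tag-only sample. To obtain reads, GST-fused human transcription factors were expressed in yeast, captured on glutathione beads, barcoded with DNA and pooled with that sample. Pools met 200 nmole of a 16-mer random double-stranded DNA library in Tris/NaCl/DTT/glycerol buffer for 30 min at room temperature before washing, 0.1% formaldehyde crosslinking, proximity ligation (BsaI/T4 ligase, 1 h, 37 °C), PCR and Illumina NextSeq500 sequencing.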
# ELK1 = biological target: T2, ELK1 (Homo sapiens, UniProt P19419 1-428); details: protein: recombinant; tags: N-terminal GST; dsDNA, one strand shown
# T2 sequence: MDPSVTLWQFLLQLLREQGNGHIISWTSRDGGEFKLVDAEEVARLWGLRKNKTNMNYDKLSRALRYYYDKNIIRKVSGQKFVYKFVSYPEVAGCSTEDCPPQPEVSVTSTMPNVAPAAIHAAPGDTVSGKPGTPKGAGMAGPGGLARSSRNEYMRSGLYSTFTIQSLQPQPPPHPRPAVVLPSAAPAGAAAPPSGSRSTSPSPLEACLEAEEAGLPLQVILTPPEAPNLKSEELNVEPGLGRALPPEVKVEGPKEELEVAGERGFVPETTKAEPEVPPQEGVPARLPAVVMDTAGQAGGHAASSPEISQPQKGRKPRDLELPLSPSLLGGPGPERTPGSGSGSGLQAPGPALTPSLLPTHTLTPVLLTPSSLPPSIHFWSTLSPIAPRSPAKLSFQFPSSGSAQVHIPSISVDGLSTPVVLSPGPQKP
# Method in brief: as §1
# GABPA = biological target: T3, GABPA (Homo sapiens, UniProt Q06546 1-454); details: protein: recombinant; tags: N-terminal GST; dsDNA, one strand shown
# T3 sequence: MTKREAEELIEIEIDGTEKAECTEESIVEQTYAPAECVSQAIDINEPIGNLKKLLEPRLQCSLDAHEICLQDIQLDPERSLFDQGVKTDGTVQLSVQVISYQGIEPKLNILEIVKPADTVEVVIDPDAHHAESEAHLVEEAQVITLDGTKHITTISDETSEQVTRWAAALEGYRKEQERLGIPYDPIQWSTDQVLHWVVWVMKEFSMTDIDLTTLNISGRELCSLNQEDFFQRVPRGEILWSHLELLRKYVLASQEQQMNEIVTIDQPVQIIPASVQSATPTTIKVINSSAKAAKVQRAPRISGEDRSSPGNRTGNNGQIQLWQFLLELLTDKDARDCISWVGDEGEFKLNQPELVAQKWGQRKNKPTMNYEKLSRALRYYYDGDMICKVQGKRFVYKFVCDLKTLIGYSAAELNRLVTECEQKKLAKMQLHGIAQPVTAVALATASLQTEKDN
# Method in brief: as §1
# ERG = biological target: T4, ERG (Homo sapiens, UniProt P11308 1-479); details: protein: recombinant; tags: N-terminal GST; dsDNA, one strand shown
# T4 sequence: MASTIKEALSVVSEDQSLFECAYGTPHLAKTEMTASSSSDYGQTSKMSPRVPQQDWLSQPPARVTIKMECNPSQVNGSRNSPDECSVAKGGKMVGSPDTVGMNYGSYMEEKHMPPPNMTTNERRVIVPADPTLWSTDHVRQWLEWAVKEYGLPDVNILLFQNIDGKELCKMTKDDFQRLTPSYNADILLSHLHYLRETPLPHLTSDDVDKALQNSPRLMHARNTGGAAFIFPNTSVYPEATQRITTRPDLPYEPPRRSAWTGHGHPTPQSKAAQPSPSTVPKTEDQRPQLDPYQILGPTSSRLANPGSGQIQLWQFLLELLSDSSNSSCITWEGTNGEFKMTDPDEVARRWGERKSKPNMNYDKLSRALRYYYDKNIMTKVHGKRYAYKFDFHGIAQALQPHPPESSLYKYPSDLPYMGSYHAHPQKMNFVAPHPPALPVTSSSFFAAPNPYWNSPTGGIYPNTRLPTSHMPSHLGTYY
# Method in brief: as §1
# ELF1 = ELF1 (Homo sapiens, UniProt P32519 1-619); details: protein: recombinant; tags: N-terminal GST; dsDNA, one strand shown
# Sequence of ELF1 (P32519 whole entry): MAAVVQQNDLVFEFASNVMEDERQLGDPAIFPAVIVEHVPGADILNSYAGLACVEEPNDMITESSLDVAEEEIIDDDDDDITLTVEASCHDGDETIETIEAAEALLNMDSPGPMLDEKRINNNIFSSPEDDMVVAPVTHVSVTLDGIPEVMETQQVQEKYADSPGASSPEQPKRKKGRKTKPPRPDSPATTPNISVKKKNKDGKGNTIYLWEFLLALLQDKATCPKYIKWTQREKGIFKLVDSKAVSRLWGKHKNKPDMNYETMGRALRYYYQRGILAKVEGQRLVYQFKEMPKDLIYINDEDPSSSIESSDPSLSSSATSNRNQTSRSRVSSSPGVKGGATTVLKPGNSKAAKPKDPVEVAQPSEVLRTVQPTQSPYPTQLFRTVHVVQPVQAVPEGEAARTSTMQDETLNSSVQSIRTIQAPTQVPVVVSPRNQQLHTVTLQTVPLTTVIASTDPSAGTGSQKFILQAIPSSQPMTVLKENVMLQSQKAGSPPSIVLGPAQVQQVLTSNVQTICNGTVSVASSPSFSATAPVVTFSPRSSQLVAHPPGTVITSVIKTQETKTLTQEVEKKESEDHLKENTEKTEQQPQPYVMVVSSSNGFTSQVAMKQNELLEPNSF
# Method in brief: as §1
# EHF = biological target: T5, EHF (Homo sapiens, UniProt Q9NZC4 1-300); details: protein: recombinant; tags: N-terminal GST; dsDNA, one strand shown
# T5 sequence: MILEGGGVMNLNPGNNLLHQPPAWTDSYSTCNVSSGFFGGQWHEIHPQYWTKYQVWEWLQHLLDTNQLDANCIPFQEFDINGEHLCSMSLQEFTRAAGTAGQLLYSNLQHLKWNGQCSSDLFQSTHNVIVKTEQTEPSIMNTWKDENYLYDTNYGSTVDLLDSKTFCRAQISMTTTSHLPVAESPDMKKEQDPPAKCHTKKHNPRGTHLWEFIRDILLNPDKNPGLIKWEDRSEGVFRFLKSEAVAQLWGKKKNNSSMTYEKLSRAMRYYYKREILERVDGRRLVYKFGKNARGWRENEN
# Method in brief: as §1
# SPI1 = SPI1 (Homo sapiens, UniProt P17947 1-270); details: protein: recombinant; tags: N-terminal GST; dsDNA, one strand shown
# Method in brief: as §1
# SPIB = SPIB (Homo sapiens, UniProt Q01892 1-262); details: protein: recombinant; tags: N-terminal GST; dsDNA, one strand shown
# Sequence of SPIB (Q01892 whole entry): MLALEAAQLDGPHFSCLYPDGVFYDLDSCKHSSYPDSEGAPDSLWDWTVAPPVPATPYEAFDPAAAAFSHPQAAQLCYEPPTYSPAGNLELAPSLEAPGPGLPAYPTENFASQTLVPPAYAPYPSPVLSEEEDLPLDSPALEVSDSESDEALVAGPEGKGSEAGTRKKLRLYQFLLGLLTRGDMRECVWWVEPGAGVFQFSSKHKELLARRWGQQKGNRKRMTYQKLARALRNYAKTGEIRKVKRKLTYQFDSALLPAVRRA
# Method in brief: as §1
# ELK3 = biological target: T6, ELK3 (Homo sapiens, UniProt P41970 1-407); details: protein: recombinant; tags: N-terminal GST; dsDNA, one strand shown
# T6 sequence: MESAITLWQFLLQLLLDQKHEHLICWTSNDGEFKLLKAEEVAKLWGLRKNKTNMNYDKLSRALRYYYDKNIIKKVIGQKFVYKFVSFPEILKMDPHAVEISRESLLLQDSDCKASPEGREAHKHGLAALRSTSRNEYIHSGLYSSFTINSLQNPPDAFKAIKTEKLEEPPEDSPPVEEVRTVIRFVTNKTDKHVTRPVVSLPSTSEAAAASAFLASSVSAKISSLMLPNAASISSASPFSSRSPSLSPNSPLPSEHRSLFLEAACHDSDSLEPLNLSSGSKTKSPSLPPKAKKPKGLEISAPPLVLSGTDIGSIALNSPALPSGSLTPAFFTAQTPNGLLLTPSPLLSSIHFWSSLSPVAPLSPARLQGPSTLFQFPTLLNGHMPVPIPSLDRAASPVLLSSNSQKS
# Method in brief: as §1
# FEV = biological target: T7, FEV (Homo sapiens, UniProt Q99581 1-238); details: protein: recombinant; tags: N-terminal GST; dsDNA, one strand shown
# T7 sequence: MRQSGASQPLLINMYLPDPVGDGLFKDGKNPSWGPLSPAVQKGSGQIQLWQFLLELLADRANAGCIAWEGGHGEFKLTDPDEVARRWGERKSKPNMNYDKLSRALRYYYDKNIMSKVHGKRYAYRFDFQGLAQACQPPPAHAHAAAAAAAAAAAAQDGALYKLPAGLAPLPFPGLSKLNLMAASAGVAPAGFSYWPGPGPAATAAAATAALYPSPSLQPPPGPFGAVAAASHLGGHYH
# Method in brief: as §1
# ETV5 = ETV5 (Homo sapiens, UniProt P41161 1-510); details: protein: recombinant; tags: N-terminal GST; dsDNA, one strand shown
# Sequence of ETV5 (P41161 whole entry): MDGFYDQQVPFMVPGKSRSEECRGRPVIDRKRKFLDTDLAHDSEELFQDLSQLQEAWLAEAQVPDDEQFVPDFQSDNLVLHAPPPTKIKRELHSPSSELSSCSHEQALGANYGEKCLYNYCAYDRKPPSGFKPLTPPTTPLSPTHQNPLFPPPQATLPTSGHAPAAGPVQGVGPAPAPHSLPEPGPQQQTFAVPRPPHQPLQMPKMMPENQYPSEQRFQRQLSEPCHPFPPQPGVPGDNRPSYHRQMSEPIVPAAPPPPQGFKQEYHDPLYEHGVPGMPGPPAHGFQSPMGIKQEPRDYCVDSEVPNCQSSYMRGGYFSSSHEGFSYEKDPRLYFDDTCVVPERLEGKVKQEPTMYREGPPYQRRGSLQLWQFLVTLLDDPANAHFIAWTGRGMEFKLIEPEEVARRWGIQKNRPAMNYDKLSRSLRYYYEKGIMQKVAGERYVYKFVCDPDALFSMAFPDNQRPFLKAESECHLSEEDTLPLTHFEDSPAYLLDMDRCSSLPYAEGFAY
# Method in brief: as §1
# HSF1 = HSF1 (Homo sapiens, UniProt Q00613 1-529); details: protein: recombinant; tags: N-terminal GST; chain copies: 3; dsDNA, one strand shown
# Sequence of HSF1 (Q00613 whole entry): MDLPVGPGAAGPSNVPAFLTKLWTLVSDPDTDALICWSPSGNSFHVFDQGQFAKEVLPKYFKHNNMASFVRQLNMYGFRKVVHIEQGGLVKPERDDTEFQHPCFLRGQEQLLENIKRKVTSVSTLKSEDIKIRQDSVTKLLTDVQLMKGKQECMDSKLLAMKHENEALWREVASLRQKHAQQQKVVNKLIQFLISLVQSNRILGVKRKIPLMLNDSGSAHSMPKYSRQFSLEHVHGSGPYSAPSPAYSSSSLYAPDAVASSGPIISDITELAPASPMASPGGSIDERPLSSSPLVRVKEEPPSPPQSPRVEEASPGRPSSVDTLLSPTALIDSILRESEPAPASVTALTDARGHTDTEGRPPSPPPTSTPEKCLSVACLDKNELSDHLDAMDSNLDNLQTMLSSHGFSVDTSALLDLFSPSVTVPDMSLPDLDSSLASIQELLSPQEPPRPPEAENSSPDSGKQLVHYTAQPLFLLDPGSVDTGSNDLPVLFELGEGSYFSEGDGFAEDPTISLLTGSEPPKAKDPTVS
# Method in brief: as §1
# SPIC = biological target: T8, SPIC (Homo sapiens, UniProt Q8N5J4 1-248); details: protein: recombinant; tags: N-terminal GST; dsDNA, one strand shown
# T8 sequence: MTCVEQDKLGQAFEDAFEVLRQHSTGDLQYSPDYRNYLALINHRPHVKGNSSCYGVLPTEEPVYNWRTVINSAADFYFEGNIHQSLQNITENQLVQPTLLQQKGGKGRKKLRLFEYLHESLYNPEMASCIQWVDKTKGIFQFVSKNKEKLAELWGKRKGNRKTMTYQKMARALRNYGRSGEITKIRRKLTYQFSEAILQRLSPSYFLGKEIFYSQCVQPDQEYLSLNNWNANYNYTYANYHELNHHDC
# Method in brief: as §1
# ELF4 = ELF4 (Homo sapiens, UniProt Q99607 1-663); details: protein: recombinant; tags: N-terminal GST; dsDNA, one strand shown
# Sequence of ELF4 (Q99607 whole entry): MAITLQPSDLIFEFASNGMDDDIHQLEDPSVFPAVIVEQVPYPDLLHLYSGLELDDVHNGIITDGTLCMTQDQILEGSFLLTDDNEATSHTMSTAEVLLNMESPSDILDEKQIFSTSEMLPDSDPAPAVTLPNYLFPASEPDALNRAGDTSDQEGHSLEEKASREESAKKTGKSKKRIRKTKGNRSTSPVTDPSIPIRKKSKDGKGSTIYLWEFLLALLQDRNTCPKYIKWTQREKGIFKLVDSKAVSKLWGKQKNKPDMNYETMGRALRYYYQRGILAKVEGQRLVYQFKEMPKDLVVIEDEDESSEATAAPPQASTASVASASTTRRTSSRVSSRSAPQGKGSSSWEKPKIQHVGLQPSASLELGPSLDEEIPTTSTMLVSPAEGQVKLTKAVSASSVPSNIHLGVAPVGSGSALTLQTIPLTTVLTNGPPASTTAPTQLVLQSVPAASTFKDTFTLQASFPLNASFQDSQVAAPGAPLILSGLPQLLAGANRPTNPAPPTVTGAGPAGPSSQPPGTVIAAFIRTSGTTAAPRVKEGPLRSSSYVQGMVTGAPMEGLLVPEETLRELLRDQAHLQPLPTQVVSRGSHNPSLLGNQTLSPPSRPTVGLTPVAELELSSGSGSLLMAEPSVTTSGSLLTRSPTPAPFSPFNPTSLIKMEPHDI
# Method in brief: as §1
# ELK4 = biological target: T9, ELK4 (Homo sapiens, UniProt P28324-2 1-405); details: protein: recombinant; tags: N-terminal GST; dsDNA, one strand shown
# T9 sequence: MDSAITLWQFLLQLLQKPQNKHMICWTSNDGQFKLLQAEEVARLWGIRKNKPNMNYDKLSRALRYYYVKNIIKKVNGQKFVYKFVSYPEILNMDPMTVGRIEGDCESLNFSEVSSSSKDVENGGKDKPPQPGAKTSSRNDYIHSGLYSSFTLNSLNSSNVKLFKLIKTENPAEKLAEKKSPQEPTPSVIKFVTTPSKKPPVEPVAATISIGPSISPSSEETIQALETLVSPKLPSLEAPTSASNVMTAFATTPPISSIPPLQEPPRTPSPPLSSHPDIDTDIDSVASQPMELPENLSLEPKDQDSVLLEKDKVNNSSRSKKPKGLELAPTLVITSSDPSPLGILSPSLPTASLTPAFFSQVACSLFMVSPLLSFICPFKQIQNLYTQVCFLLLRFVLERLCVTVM
# Method in brief: as §1
# ETV2 = biological target: T10, ETV2 (Homo sapiens, UniProt O00321 1-342); details: protein: recombinant; tags: N-terminal GST; dsDNA, one strand shown
# T10 sequence: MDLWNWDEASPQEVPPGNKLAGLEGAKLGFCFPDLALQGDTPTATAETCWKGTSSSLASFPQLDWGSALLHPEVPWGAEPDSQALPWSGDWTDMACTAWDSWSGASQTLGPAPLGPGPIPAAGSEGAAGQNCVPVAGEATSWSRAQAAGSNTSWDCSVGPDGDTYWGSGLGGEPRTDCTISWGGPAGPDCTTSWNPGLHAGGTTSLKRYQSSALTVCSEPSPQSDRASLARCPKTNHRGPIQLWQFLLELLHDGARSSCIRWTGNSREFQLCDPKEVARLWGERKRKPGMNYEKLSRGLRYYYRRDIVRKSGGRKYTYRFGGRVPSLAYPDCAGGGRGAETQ
# Method in brief: as §1
# ELF3 = biological target: T11, ELF3 (Homo sapiens, UniProt P78545 1-371); details: protein: recombinant; tags: N-terminal GST; dsDNA, one strand shown
# T11 sequence: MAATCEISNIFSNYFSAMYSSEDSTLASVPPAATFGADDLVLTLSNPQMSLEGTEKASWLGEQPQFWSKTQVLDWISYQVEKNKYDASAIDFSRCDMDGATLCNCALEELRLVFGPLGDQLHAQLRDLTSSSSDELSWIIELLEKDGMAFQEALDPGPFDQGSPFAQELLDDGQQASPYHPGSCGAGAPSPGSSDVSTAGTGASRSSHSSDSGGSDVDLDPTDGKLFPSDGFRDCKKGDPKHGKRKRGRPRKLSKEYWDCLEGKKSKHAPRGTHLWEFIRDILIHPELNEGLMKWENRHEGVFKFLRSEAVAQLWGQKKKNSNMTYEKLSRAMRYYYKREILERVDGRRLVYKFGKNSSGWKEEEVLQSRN
# Method in brief: as §1
# CRX = CRX (Homo sapiens, UniProt O43186 1-299); details: protein: recombinant; tags: N-terminal GST; dsDNA, one strand shown
# Sequence of CRX (O43186 whole entry): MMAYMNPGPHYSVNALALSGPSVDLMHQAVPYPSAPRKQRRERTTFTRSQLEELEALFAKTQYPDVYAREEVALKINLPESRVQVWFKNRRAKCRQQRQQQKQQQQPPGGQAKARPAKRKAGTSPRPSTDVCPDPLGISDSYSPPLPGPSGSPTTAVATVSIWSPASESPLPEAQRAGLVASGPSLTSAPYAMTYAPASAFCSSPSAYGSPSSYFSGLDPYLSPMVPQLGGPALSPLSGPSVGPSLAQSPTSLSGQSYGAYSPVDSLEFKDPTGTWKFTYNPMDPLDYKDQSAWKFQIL
# Method in brief: as §1
# ETV1 = ETV1 (Homo sapiens, UniProt P50549 1-477); details: protein: recombinant; tags: N-terminal GST; dsDNA, one strand shown
# Sequence of ETV1 (P50549 whole entry): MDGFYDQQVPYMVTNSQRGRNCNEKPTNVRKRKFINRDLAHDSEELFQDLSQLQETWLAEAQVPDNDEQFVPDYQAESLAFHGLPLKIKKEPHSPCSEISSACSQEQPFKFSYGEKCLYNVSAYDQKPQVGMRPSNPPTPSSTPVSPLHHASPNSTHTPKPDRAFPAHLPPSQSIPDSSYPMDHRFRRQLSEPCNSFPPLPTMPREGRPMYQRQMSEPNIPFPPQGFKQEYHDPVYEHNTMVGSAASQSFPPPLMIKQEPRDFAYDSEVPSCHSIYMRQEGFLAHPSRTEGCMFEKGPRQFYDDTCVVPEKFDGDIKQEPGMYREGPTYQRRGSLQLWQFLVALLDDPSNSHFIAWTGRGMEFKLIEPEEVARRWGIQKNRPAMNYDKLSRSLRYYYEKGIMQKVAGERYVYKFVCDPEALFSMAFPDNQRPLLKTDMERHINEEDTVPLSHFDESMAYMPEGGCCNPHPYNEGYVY
# Method in brief: as §1
sequence,measurement,setting,value
ATAAAA,binding signal,FLI1,"1.09 fold enrichment (6-mer frequency, TF over GST control)"
same,binding signal,ELK1,"1.15 fold enrichment (6-mer frequency, TF over GST control)"
same,binding signal,GABPA,"1.1 fold enrichment (6-mer frequency, TF over GST control)"
same,binding signal,ERG,"1.09 fold enrichment (6-mer frequency, TF over GST control)"
same,binding signal,ELF1,"1.12 fold enrichment (6-mer frequency, TF over GST control)"
same,binding signal,EHF,"1.1 fold enrichment (6-mer frequency, TF over GST control)"
same,binding signal,SPI1,"1.17 fold enrichment (6-mer frequency, TF over GST control)"
same,binding signal,SPIB,"1.21 fold enrichment (6-mer frequency, TF over GST control)"
same,binding signal,ELK3,"1.12 fold enrichment (6-mer frequency, TF over GST control)"
same,binding signal,FEV,"1.15 fold enrichment (6-mer frequency, TF over GST control)"
same,binding signal,ETV5,"1.12 fold enrichment (6-mer frequency, TF over GST control)"
same,binding signal,HSF1,"1.31 fold enrichment (6-mer frequency, TF over GST control)"
same,binding signal,SPIC,"1.02 fold enrichment (6-mer frequency, TF over GST control)"
same,binding signal,ELF4,"1.2 fold enrichment (6-mer frequency, TF over GST control)"
same,binding signal,ELK4,"1.17 fold enrichment (6-mer frequency, TF over GST control)"
same,binding signal,ETV2,"1.2 fold enrichment (6-mer frequency, TF over GST control)"
same,binding signal,ELF3,"1.2 fold enrichment (6-mer frequency, TF over GST control)"
same,binding signal,CRX,"1.43 fold enrichment (6-mer frequency, TF over GST control)"
same,binding signal,ETV1,"1.16 fold enrichment (6-mer frequency, TF over GST control)"
